High-throughput results: PubChem BioAssay, National Center for Advancing Translational Sciences (NCATS)
Shown are actives, neighbours in structure and some others; about 5.3% of the full set was active somewhere.
MARV entry inh = qHTS for inhibitors of binding or entry into cells for Marburg Virus; Marburg virus pseudotyped entry inhibition, cell reporter; Potency, µM (top dose mostly 37.8 µM), without a hit: at the highest dose activity change, negative = inhibition, hits mostly inhibitors; actives 1.8% (n = 300,000); calls by dose curve; tested in HEK293 cells
VACV mCherry inh = qHTS for Stage-Specific Inhibitors of Vaccinia Orthopoxvirus: mCherry Reporter Primary qHTS. Vaccinia virus mCherry reporter infection, fluorescence. Potency, µM (titrated, usually from 36.5 µM), for the others: at the top dose activity change, negative = inhibition, actives largely listed as inhibitors. actives 0.63% (n = 310,000). AID 720579, 2013; calls by dose curve; tested in A549 cells; note: nearly all actives have a fitted effect of over 35% in size
LASV entry inh = qHTS for Inhibitors of binding or entry into cells for Lassa Virus; Lassa virus pseudotype entry inhibition, cell reporter; Potency, µM (top dose mostly 37.9 µM), without a hit: at the top dose activity change, negative = inhibition, actives largely listed as inhibitors; actives 1.2% (n = 300,000); AID 540256, 2011; calls by dose curve; tested in HEK293 cells; note: nearly all actives have a fitted effect of over 50% in size
HCV inh = qHTS Assay for Inhibitors of Hepatitis C Virus (HCV); Huh7.5.1 HCVcc-Cre infection, luciferase reporter, 44 h; Potency, µM (doses to about 41.8 µM), for inactives: at the highest dose activity change, negative = inhibition, hits mostly inhibitors; actives 3.4% (n = 340,000); active = well fitted inhibition curve with a large enough effect; inconclusive = small, poorly fitted or top-dose-only effect, or another doubt; inactive = no such curve, though single readings can be large or run the other way
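Infectious HCV cell culture screen: compound-treated cells (1,000/well, pre-plated 4 h) are infected with HCVcc-Cre at roughly 0.5 moi and grown 44 h. Infection is quantified by luciferase signal after 15 min substrate incubation at room temperature.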
VACV Venus inh = qHTS for Stage-Specific Inhibitors of Vaccinia Orthopoxvirus: Venus Reporter Primary qHTS; Vaccinia virus Venus reporter expression, fluorescence; actives 0.46% (n = 330,000); Potency, µM (top dose mostly 36.5 µM), without a hit: top-dose activity change, negative = inhibition, usual class: inhibitors; calls by dose curve; tested in A549 cells; note: nearly all actives have a fitted effect of over 30% in size
FMDV inh = High Throughput Screening for Foot and Mouth Disease Virus Antivirals; AID 1159524, 2015; FMDV antiviral cell-based qHTS; actives 1.2% (n = 410,000); Potency, µM (highest dose often 57.9 µM), without a hit: at the top dose activity change, negative = inhibition, hits mostly inhibitors; calls by dose curve; tested in HEK293T cells; note: read-out not given here; nearly all actives have a fitted effect of over 45% in size
* = called active by the depositor; i = inactive; ? = inconclusive; · = no result given; [ ] = another dose, or the depositor's remark. % is set by controls: 0 for no effect and ±100 for the full control effect; potency is the fitted concentration of half-maximal effect.

SMILES | MARV entry inh | VACV mCherry inh | LASV entry inh | HCV inh | VACV Venus inh | FMDV inh
CSc1nc(S(C)(=O)=O)nc2[nH]c(=O)[nH]c12 | 16% | -12% | ? | 44% | -9% | -12%
Cn1c2ccccc2c2cc(/C=N/NC(=O)c3cc(O)cc(O)c3)ccc21 | ? | i | 11%[46.1 µM] | 0% | -14% | -22%
CCOC(=O)c1c(NC(=O)CSc2nnc(-c3cccc(C)c3)n2CC)sc(C(C)=O)c1C | ? | · | -25% | 3.5µM* | ? | ?
CCOc1cc(C2Nc3ccccc3C(=O)N2Cc2ccco2)ccc1O (centres undefined) | · | 19% | · | · | -7% | ·
CCOc1ccccc1CNC(=O)C1CCN(C(=O)N2CC(CC)Oc3ccc(C)cc32)CC1 (centres undefined) | · | -8% | ? | · | -9% | 35µM*
CC(=O)c1cccc(NC(=O)/C=C/c2ccc([N+](=O)[O-])s2)c1 | ? | -6% | 7.1µM* | ? | 2% | ?
FC(F)(F)c1cc(-c2ccccc2)nc(N2CCOCC2)n1 | -25% | -26% | -18% | 8.9µM* | -22% | -13%
CCC(C)NC(=O)c1c(N)n(/N=C/c2cccnc2)c2nc3ccccc3nc12 (centres undefined) | 26µM* | · | -37% | 14µM* | · | 12%
COc1ccc(OC)c([C@@H]2C(C#N)=C(N)Oc3cc(C)n(Cc4ccccn4)c(=O)c32)c1 | -1% | · | · | · | · | ·
Cc1cc(C)n2nc(CNC(=O)c3c(F)cccc3F)nc2n1 | ? | -7% | 3%[46.1 µM] | · | -11% | -14%
CCSc1nc(-c2ccccc2)c2cc(Cl)ccc2n1 | 0% | -15% | 0% | 14% | 3% | -12%
CCS(=O)(=O)N1CCN(c2ccc([N+](=O)[O-])c(N3CCOCC3)c2)CC1 | -7% | -10% | 9% | -9% | -12% | -3%
Cc1ccc(OCCNC(=O)c2ccc(COc3ccccc3)o2)cc1 | -4% | -5% | ? | -5%[8.37 µM] | -13% | -5%
Cc1ccc2c(c1)c1ncnc(N3CCC4(CC3)OCCO4)c1n2C | 7% | · | · | · | · | ·
Cc1cc(C)c(Cn2c(=O)n(-c3ccccc3Cl)c(=O)c3c(C)c(C(=O)N(C)C)sc32)c(C)c1 | · | -16% | 3%[46.1 µM] | · | -6% | -24%
CCCN(CCC)c1nc(Cl)nc(NCCN2CCOCC2)n1 | · | i | · | 14µM* | -14% | ?
CCCC[n+]1ccn(C2=C([O-])c3ccccc3C(=O)/C2=N\S(=O)(=O)c2ccccc2)c1 | ? | ? | ? | 11µM* | ? | 22µM*
CCc1ccccc1NC(=O)CNC(=O)c1cc(C2CC2)nn1-c1ccccc1 | · | · | · | -5% | · | ?
CCOc1ccc(NC(=O)Cn2c(=O)n(CC(=O)NCc3ccccc3Cl)c(=O)c3sccc32)cc1 | 21%[46.1 µM] | 4% | ? | · | -7% | 13%
COC(=O)c1ccc(N2CCCCC2)c(NC(=O)c2ccco2)c1 | ? | 2% | · | 1.4µM* | -4% | ?
O=C(Nc1cccc(S(=O)(=O)c2cccc(NC(=O)c3ccco3)c2)c1)c1ccco1 | ? | 7% | ? | 11µM* | -14% | 35µM*
CCOc1ccc(CNC(=S)N/N=C/c2ccc(OC)c(OC)c2)cc1 | -72% | ? | 2.8µM* | -12% | ? | 8%
COc1ccccc1Nc1c2c(nc3ccc(NC(=O)c4cccc(F)c4)cc13)CCCC2 | ? | 11µM* | ? | · | ? | 32µM*
NC(=O)c1c(Br)n(C2OC(CO)C(O)C2O)c2ncnc(N)c12 (centres undefined) | ? | 11µM* | ? | ? | ? | -21%
CCN(CC)C(=O)[C@H]1CC(CC(=O)NCc2cccc(C(F)(F)F)c2)C(=O)N2CCc3c([nH]c4ccc(OC)cc34)[C@]12C (some centres undefined) | 2% | 10µM* | · | ? | ? | ?
SMILES | MARV entry inh | VACV mCherry inh | LASV entry inh | HCV inh | VACV Venus inh | FMDV inh
CCOc1ccccc1NC(=O)NCc1ccccc1F | · | · | · | 11µM* | · | 21%
COc1cc(/C=C2/SC(=NCc3ccccc3)N(Cc3ccccc3)C2=O)ccc1O | 3% | -12% | -25% | -8% | 22% | -18%
CCC(C)c1ccccc1OCCOCCN1CCCC1 (centres undefined) | ? | -16% | 18µM* | 8% | -6% | 0%
COC(=O)c1sc2nc(N3CCCCC3)c3c(c2c1N)CCCC3 | -29% | -19%[1.46 µM] | ? | 13µM* | ? | -22%
CCN(CC)CCCN1C(=O)C(=O)/C(=C(\O)c2ccc(Cl)cc2)[C@@H]1c1ccccn1 | 16% | · | · | · | · | ·
CSc1ccc(CN2CCOc3ccc(CN4CCCCC4CO)cc3C2)cc1 (centres undefined) | · | -8% | · | · | -6% | -12%
O=C(Cn1nc(-c2ccc(Cl)cc2)ccc1=O)NCc1ccccc1Cl | · | -11% | ? | · | 1% | -6%
CC(C)Nc1nc(-c2ccccc2)nc(-n2ccnc2)n1 | ? | · | 0% | 2.8µM* | · | -3%
CCC1C(=O)NCCN1Cc1ccc2c(c1)CN(Cc1cccc(OC)c1OC)CCO2 (centres undefined) | · | -5% | · | · | -5% | 3%
O=S(=O)(O)c1cc(O)c2c(O)c(N=Nc3cc(Cl)ccc3O)c(S(=O)(=O)O)cc2c1 | ? | 491% | ? | -21% | 421% | 13µM*
CCn1c([N+](=O)[O-])nc2c1c(=O)[nH]c(=O)n2C | ? | · | 18µM* | 11µM* | · | ?
COc1ccc(Nc2c3c(nc4nncn24)CCC3)cc1Cl | -28%[46.1 µM] | i | ? | · | ? | -27%
c1ccc2c(c1)OC(CCCN1CCCCC1)c1ccccc1S2 (centres undefined) | ? | -9% | -17% | 25µM* | -26% | -21%
CCOc1ccc(CN(C)C(=O)CNC(=O)c2ccccc2)cc1 | -21%[46.1 µM] | -8% | 0%[46.1 µM] | 4% | -1% | 13%
CC(C)(C)c1ccc(C(=O)O/N=C(\N)c2ccccn2)cc1 | ? | i | ? | ? | -13% | 0.1µM*
